Screening results as filed in PubChem BioAssay.
Shown are actives, neighbours in structure and some others; about 12% of the full set was active somewhere.
G9a inh: G9a (human) methyltransferase inhibition | G9a H3K9 monomethylation, AlphaScreen, 2 h | Potency, µM (highest dose often 102 µM), for inactives: at the top dose activity, negative = inhibition, actives largely listed as inhibitors | 8.8% of 350,000 active | AID 504332; also: % is scaled to controls: 0 for no effect and ±100 for the full control effect; nearly all actives have a fitted effect of over 75% in size
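G9a (20 nM) was preincubated 15 min with compound, then reacted 2 h at room temperature with 500 nM biotin-H3K9 peptide and 20 µM SAM. Monomethyl-H3K9 detected by AlphaScreen using anti-H3K9me1 antibody.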
Sfp inh: blocks B. subtilis Sfp PPTase activity. Q9F4F7. 3.5% of 310,000 active. Biochemical Sfp PPTase activity, qHTS. Potency, µM, for the others: largest response in the series, negative = inhibition, actives largely listed as inhibitors;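 also: the enzyme is Sfp with the accession as filed and its product quenches rhodamine fluorescence; 0% = enzyme reaction without inhibitor and -100% = no enzyme wells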
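Sfp 15 nM + cpd, 15 min RT; start w/ rhodamine-CoA 5 uM, BHQ-2-YbbR 12.5 uM (final); 50 mM Hepes pH 7.6, 10 mM MgCl2, 0.01% NP-40, 0.01% BSA; read 525/598 nm at 0 and 30 min.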
L3MBTL1 block: L3MBTL1 (human) inhibition | Potency, µM (top dose mostly 57.1 µM), for inactives: at the top dose activity, negative = inhibition, most hits filed as inhibitors | AlphaScreen L3MBTL1–H3K9me1 peptide binding | Q9Y468 | 0.66% of 230,000 active; also: % is scaled to controls: 0 for no effect and ±100 for the full control effect; nearly all actives have a fitted effect of over 60% in size
Target sequence (Q9Y468 whole entry, looked up): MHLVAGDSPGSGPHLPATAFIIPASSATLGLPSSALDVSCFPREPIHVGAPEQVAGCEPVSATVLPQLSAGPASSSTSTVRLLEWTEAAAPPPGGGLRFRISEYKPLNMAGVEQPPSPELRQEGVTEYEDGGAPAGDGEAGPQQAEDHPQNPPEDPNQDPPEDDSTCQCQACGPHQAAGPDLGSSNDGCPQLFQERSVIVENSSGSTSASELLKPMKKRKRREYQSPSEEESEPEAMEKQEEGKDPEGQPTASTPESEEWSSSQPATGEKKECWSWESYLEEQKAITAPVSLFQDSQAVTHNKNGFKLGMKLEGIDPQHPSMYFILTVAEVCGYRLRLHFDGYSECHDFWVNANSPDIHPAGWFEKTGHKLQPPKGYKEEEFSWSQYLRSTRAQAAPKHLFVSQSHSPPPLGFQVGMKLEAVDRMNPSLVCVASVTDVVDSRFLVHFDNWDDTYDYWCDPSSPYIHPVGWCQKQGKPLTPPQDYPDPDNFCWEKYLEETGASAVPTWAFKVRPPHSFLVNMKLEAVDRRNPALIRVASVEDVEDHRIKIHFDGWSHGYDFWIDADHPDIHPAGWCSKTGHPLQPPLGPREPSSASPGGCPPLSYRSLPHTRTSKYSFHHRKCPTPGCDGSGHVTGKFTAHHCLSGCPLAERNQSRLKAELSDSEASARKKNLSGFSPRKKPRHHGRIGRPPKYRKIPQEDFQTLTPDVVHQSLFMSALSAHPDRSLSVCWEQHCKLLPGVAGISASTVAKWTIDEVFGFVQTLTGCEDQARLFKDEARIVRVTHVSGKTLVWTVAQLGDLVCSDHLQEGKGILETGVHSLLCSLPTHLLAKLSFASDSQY
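AlphaScreen assay: L3MBTL1 (50 nM final) was preincubated 30 min at room temperature with biotinylated H3(1-15)K9me1 peptide (75 nM final), then 30 min with library compounds; streptavidin donor and nickel chelate acceptor beads (10 ug/mL final) added, 30 min dark.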
HP1b binding inh: HP1-beta chromodomain-methylated histone interaction inhibition; P83916; AlphaScreen HP1-beta / biotin-H3K9me3 peptide binding; Potency, µM (titrated, usually from 114 µM), without a hit: at the top dose activity change, negative = inhibition, most hits filed as inhibitors; 0.56% of 390,000 active; also: nearly all actives have a fitted effect of over 70% in size
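Compound inhibition of the preformed complex between 50 nM HP1-beta and 50 nM biotinylated H3K9me3 peptide was read by AlphaScreen. Buffer was PBS pH 7.4 with 0.01% Tween-20. Incubations ran 30 min at room temperature, with 10 ug/mL donor/acceptor beads.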
JMJD2A Tudor: inhibitors of human JMJD2A Tudor domain. AlphaScreen JMJD2A-Tudor / H3K4me3 peptide binding. AID 504339. Potency, µM (doses to about 114 µM), for the others: at the top dose activity change, negative = inhibition, most hits filed as inhibitors. O75164. 4.4% of 390,000 active; also: % is scaled to controls: 0 for no effect and ±100 for the full control effect; nearly all actives have a fitted effect of over 50% in size
BAZ2B block: inhibitors of human BAZ2B bromodomain. Q9UIF8. AlphaScreen BAZ2B-H3K14Ac peptide displacement. Potency, µM (titrated, usually from 114 µM), for the others: at the highest dose activity change, negative = inhibition, most hits filed as inhibitors. 4.4% of 360,000 active; also: % is scaled to controls: 0 for no effect and ±100 for the full control effect; nearly all actives have a fitted effect of over 60% in size
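AlphaScreen displacement of biotin-H3(5-23)K14Ac peptide (50 nM final) from BAZ2B (50 nM final) in PBS pH 7.4, 0.01% Tween-20; complex preformed 30 min RT, then compounds (top 110 uM) 30 min RT, beads 20 min dark.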
* hit, by the source's call; ? = inconclusive; . = not tested or not shown; [ ] = dose if it differs, or a comment. Calls follow the shape of the dose curve; as a rule, active = well fitted curve in the direction sought with a large enough effect; inconclusive = small, poorly fitted or top-dose-only effect, or another doubt; inactive = no such curve, though single readings can be large; an effect the other way counts as inactive or inconclusive. Potency is read from the fitted curve at half-maximal effect.

SMILES | G9a inh | Sfp inh | L3MBTL1 block | HP1b binding inh | JMJD2A Tudor | BAZ2B block
CC1=NN(CCC#N)C(=O)/C1=C/c1ccc(N(C)C)cc1 | ? | 4% | -29% | ? | -23% | .
Cc1ccc2nc(-c3ccc(NC(=O)COCC(=O)O)cc3)sc2c1 | 50µM* | -2% | 0% | 23% | -20% | -4%
Cc1ccc(OCC(=O)N/N=C/C=C/c2ccco2)cc1 | -23%[59 µM] | 35µM* | ? | -5% | ? | -28%
C#CCOCCOCCOCCNc1nc(N2CCN(C(=O)CCCCCCCCCCNC(=O)Cn3cc(C[C@@H](C)O)nn3)CC2)nc(N2CCN(C(=O)CCCCCCCCCCNC(=O)Cn3cc(C[C@@H](C)O)nn3)CC2)n1 | 2%[2.33 µM] | . | -1% | 36% | -14% | -20%
O=C(c1ccco1)N1CCN(C(=O)c2cnn(-c3ccc(Cl)cc3)c2C2CCNCC2)CC1 | 71µM* | 1% | . | 38% | -10% | -5%
O=C(CSc1nc2ccccc2n1CC(=O)N1CCOCC1)N1CCCC1 | -47%[59 µM] | 9% | 9% | 18% | -15%[57.1 µM] | -1%
COC(=O)c1[nH]c2c(c1C)C(=O)CC(c1ccc(OC)c(OC)c1)C2 (stereo not given) | 6% | -7% | . | 17% | -14% | -19%
O=Cc1cc(N=Nc2ccccc2Cl)ccc1O | 10µM* | -14% | ? | ? | 25µM* | 10µM*
O=c1cc(CSCc2ccc(Cl)cc2)[nH]c(=O)[nH]1 | 10% | 8% | 0% | 27% | 5% | -8%
Nc1nc(N)nc(-c2cc(O)ccc2O)n1 | 13%[0.501 µM] | . | 1% | 38% | -20% | 6%
Cc1ccc(/C([O-])=C(/C(=S)NCc2ccccc2)[n+]2cccc(CO)c2)cc1[N+](=O)[O-] | 28µM* | ? | -13% | -6% | ? | ?
Cc1cc(=O)oc2cc(NC(=O)c3cc([N+](=O)[O-])ccc3N3CCOCC3)ccc12 | 40µM* | -2% | . | 9% | -23% | -11%
CC(C)CN1C(=O)c2ccccc2C1(O)Cc1ccccc1 (stereo not given) | 8.9µM* | ? | 31% | 50% | 5% | 21%
Clc1ccc(CNc2ccccc2NCc2ccc(Cl)nc2)cn1 | 3.2µM* | -2% | ? | 1% | ? | ?
CCS(=O)(=O)c1ccc(C(=O)N2CCN(c3nc4c(OC)ccc(C)c4s3)CC2)cc1 | 5%[59 µM] | . | . | 3% | -10% | -11%
NCCCC[C@@H](C(=O)NCCCCCCCCCCC(=O)N1CCNCC1)n1cc(CCCC(=O)O)nn1 | 19%[2.33 µM] | . | 5% | 38% | -13% | -9%
COc1cccc(C2Nc3ccccc3NC3=C2C(=O)CC(C)(C)C3)c1 (stereo not given) | 20% | 21% | 2% | 30% | -4% | 5%
CN1/C(=C\C(=O)COC(=O)c2ccc([N+](=O)[O-])o2)C(C)(C)c2ccccc21 | 20µM* | 10% | ? | 18% | -29% | ?
Cc1cccc2c(C(=O)N3CCN(c4ccccn4)CC3)cc(-c3cccc(Br)c3)nc12 | . | ? | . | 1% | -23% | -17%
COC(=O)C/C=C/[C@@H](C)[C@H](NC(=O)OCC(Cl)(Cl)Cl)c1ccc2ccccc2c1 | . | -12% | . | . | . | .
CCN1CCN(c2nc3c(C)cccn3c(=O)c2/C=C(\C#N)S(=O)(=O)c2ccc(C)cc2)CC1 | 50µM* | -13% | -6% | 13% | ? | ?
Cc1nnc(NC(=O)CSc2cn(CCNC(=O)c3ccccc3)c3ccccc23)s1 | 28µM* | -19% | -1% | 48% | -15% | -3%
CCOC(=O)c1[nH]c(C)c(/C(O)=C2\C(=O)C(=O)N(CCCn3ccnc3)C2c2ccncc2)c1C (stereo not given) | 50µM* | 11% | -1% | 21% | 35µM* | ?
CCOc1ccc(CCNC(=O)CCCn2nc(C)c3sc4ccccc4c3c2=O)cc1 | -31%[59 µM] | . | . | 0% | -7% | -13%
O=C(Nc1ccc(N2CCCCC2)cc1)c1ccc2c(c1)OCCO2 | 3.5µM* | 10% | . | 5% | ? | -10%
SMILES | G9a inh | Sfp inh | L3MBTL1 block | HP1b binding inh | JMJD2A Tudor | BAZ2B block
N#Cc1ccsc1NC(=O)CCS(=O)(=O)c1ccccc1 | 45µM* | -7% | . | 50% | -9% | -4%
Cc1ccc2c(=O)cc(C(=O)Nc3sc4c(c3C(=O)NCc3cccnc3)CCCC4)oc2c1C | 3%[59 µM] | . | . | 77% | -20% | 19%
Cc1nc(NCCc2ccccc2)c(C#N)c(C)c1[N+](=O)[O-] | -27%[59 µM] | -3% | -12% | 32% | -4% | 0%
Cc1ccc(NC(=O)C(=O)NCC(c2ccc3c(c2)OCO3)N2CCN(C)CC2)cc1C (stereo not given) | 3%[59 µM] | . | . | 11%[57 µM] | -11% | -1%
N#CCCN1CCN(C(=S)c2ccc(-c3ccc(Cl)c(Cl)c3)o2)CC1 | ? | 50µM* | -19% | ? | 50µM* | .
COc1ccc2cc(CCNC(=O)c3ccc(Br)o3)c(=O)[nH]c2c1 | 50µM* | 1% | -4% | 13% | -27% | 6%
C=CCn1c(C)cc(C(=O)COC(=O)c2ccc3c(c2)NC(=O)CS3)c1C | 20µM* | 56µM* | ? | ? | ? | ?
COc1ccc(Cl)cc1NC(=O)CSc1nnc(C)n2c1cc1occc12 | 6%[59 µM] | . | . | 33% | -1% | -13%
COC(=O)c1sc2nc(-c3ccccc3)c3c(c2c1N)CCCC3 | 160%[59 µM] | -17% | 5% | 68% | -12% | -18%
Cc1ccc(S(=O)(=O)NNc2ccccc2)c(C)c1 | 1µM* | 18µM* | 7% | -58% | 5µM* | 56µM*
O=C(O)CN1C(=O)/C(=C\c2cccc(OCc3ccc(Cl)cc3)c2)SC1=S | 40µM* | ? | . | -11% | ? | 45µM*
O=C(CNC(=O)c1ccc(Cl)cc1Cl)OCc1nnc(-c2ccccc2)o1 | 3% | . | -8% | 9% | -17% | -6%
COc1ccc(NCC(=O)Nc2ccc(C#N)cc2)cc1Cl | ? | 3% | . | 19% | -26% | ?
CN1CCN(/N=C/c2ccc(N(c3ccccc3)c3ccccc3)cc2)CC1 | 8%[12.7 µM] | -23% | 23% | -38% | 18µM* | 35µM*
Cc1cccn2c(=O)c(/C=C(\C#N)S(=O)(=O)c3ccccc3)c(N3CCCCC3)nc12 | -47% | 1% | -14% | 23% | -21% | -24%
OC(CNCC(c1ccc(Cl)cc1Cl)c1c[nH]c2ccccc12)c1ccccc1 (stereo not given) | 50µM* | 50µM* | -8% | ? | 35µM* | ?
CC1=C(C(=O)OCc2ccccc2)C(c2ccsc2)C(C#N)=C(N)O1 (stereo not given) | ? | -8% | -17% | 33% | -22% | 5%
CN1CCN(S(=O)(=O)c2ccc(NC(=S)NC(=O)c3ccc(Cl)cc3)cc2)CC1 | 18µM* | 22µM* | 2% | ? | ? | 8%
CN(C)S(=O)(=O)c1ccc(NC(=S)NC(=O)c2ccc(Br)o2)cc1 | 56µM* | 56µM* | . | . | . | -15%
CC(=O)Nc1ccc(NC(=O)c2ccc3c(c2)NC(=O)c2ccccc2S3)cc1 | 21%[59 µM] | . | . | 40% | -16% | 12%
Cc1cc2ncn(-c3ncccc3[N+](=O)[O-])c2cc1C | 11µM* | 40µM* | . | -2% | ? | 89µM*
COc1ccc(N)cc1NC(=O)CN1CCCC1 | ? | -5% | -2% | -8% | -18% | -28%
CC1=C(C(=O)Nc2ccccc2)C(c2ccncc2)C(C#N)=C(SCC(=O)NC2CC2)N1 (stereo not given) | 28µM* | 11% | 2% | 65% | -9% | 0%
